Sm TGR block – S. mansoni TGR enzyme inhibition; purified TGR, DTNB reduction, TNB absorbance 405 nm; Potency, µM (titrated, usually from 114 µM), for inactives: at the top dose activity change, negative = inhibition, usual class: inhibitors; Q962Y6; 3% of 360,000 active; also: potency is read from the fitted curve at half-maximal effect; nearly all actives have a fitted effect of over 60% in size
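TGR 20 nM + NADPH 100 uM (dispensed conc.), cpd preinc 15 min RT; start with NADPH (500 uM addition) then DTNB (15 mM addition). Kinetic TNB absorbance, 405 nm filter. Four-parameter Hill fit across titration.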
VACV Venus inh – inhibitors of vaccinia virus (Venus reporter); Vaccinia virus Venus reporter expression, fluorescence; Potency, µM (doses to about 36.5 µM), inactives show at the highest dose activity change, negative = inhibition, most hits filed as inhibitors; 0.46% of 330,000 active; AID 720580; calls by dose curve; tested in A549 cells; also: potency is read from the fitted curve at half-maximal effect; nearly all actives have a fitted effect of over 30% in size
HCV inhibitor – inhibitors of hepatitis C virus infection; Huh7.5.1 HCVcc-Cre infection, luciferase reporter, 44 h; Potency, µM (series often up to 41.8 µM), without a hit: at the top dose activity change, negative = inhibition, hits mostly inhibitors; 3.4% of 340,000 active; AID 651820; also: potency is read from the fitted curve at half-maximal effect
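Cells seeded at 1,000/well and cultured 4 h, then compounds added followed by HCVcc-Cre virus (~0.5 moi). After 44 h further culture, luciferase substrate was added, plates held 15 min at room temperature, and luminescence read for 15 sec.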
VACV mCherry inh – vaccinia inhibition (mCherry reporter); 0.63% of 310,000 active; Potency, µM (titrated, usually from 36.5 µM), inactives show at the highest dose activity change, negative = inhibition, usual class: inhibitors; Vaccinia virus mCherry reporter infection, fluorescence; calls by dose curve; tested in A549 cells; also: potency is read from the fitted curve at half-maximal effect; nearly all actives have a fitted effect of over 35% in size
FMDV antiviral – foot and mouth disease virus antiviral activity. Potency, µM (series often up to 57.9 µM), without a hit: top-dose activity change, negative = inhibition, usual class: inhibitors. FMDV antiviral cell-based qHTS. 1.2% of 410,000 active. AID 1159524; calls by dose curve; tested in HEK293T cells; also: read-out not given here; potency is read from the fitted curve at half-maximal effect; nearly all actives have a fitted effect of over 45% in size
HCMV antiviral – inhibitors of human cytomegalovirus | HFF cells, HCMV-luciferase reporter, 72 h; stronger effect = lower value | activity change, negative = inhibition, % at 57.5 µM | 4.5% of 410,000 active | AID 1259415; in the data active = activity change below about -60%; inconclusive = no clear call, values can overlap the other calls; inactive = above about -39%
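Two compound doses tested in HFFs infected with HCMV-luciferase, MOI 1 PFU/cell, 72 h at 37C. Lysate luminescence read with OneGlo; data normalized against buffer-only and 10uM Salinomycin inhibitor controls.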
* = called active by the depositor; i = inactive; ? = inconclusive; . = not tested or not shown; ! = not confirmed by another sample; [ ] = another dose, or the depositor's remark. Most compounds without a hit are left out; they make up all but 9.3% or so of the library. Unless noted, calls follow the shape of the dose curve; as a rule, active = well fitted curve in the direction sought with a large enough effect; inconclusive = small, poorly fitted or top-dose-only effect, or another doubt; inactive = no such curve, though single readings can be large; an effect the other way counts as inactive or inconclusive. % is scaled to controls: 0 for no effect and ±100 for the full control effect.

SMILES | Sm TGR block | VACV Venus inh | HCV inhibitor | VACV mCherry inh | FMDV antiviral | HCMV antiviral
CC1(C)Cc2c(C#N)c(NCC3CCCO3)nc(-c3ccco3)c2CO1 (stereo not given) | 4.5µM* | 0% | ? | . | -23% | -2
CN(C)CCn1c2c(c(SCC(=O)Nc3ccc(F)cc3F)nc1=O)CCC2 | 12% | -12%[7.34 µM] | . | -15%[7.34 µM] | -23% | 3
Oc1cc2c(cc1CN1CCN(c3ccccc3F)CC1)OCO2 | 1µM* | ? | 17% | ? | 3% | 18
CC1CC(Nc2ccccc2)c2ccccc2N1C(=O)c1ccccc1F (stereo not given) | 3% | . | 2% | . | ? | -67*
COc1ccc(S(=O)(=O)NCc2ccncc2)cc1NC(=O)c1ccccc1F | -2% | . | ? | . | 34% | -88*
COc1ccc(NS(=O)(=O)c2cc(NC(=O)Cc3c(F)cccc3Cl)ccc2OC)cc1 | -5% | -18% | 13µM* | -12% | 33% | -29
CCCCC1(C)NC(=O)c2c(C)sc(C(=O)OCC)c2N1 (stereo not given) | 0% | -6% | ? | . | -22% | 3
CC(=O)N(CN1C(=O)c2ccccc2C1=O)c1cccc(C)c1 | 6% | -11% | -7% | i | -2% | 51
Cc1ccc(NC(=O)C2CCCN(S(=O)(=O)c3cnc[nH]3)C2)cc1F (stereo not given) | -1% | -8% | ? | -2% | -10% | 61
CSC1=NSC2=NC(=O)/C(=C\c3coc4ccccc4c3=O)C(=N)N12 | -23% | 12% | 25% | -15% | ? | 12
CCOc1ccccc1CNc1ncnc2ccc(-c3c(C)noc3C)cc12 | ? | . | . | . | 32µM* | -28
Cc1cccc(Nc2cc(C)c3c(O)cccc3n2)c1C | -14% | ? | ? | 14µM* | 4% | -65*
O=C(OCC(=O)N1CCN(C(=O)c2ccco2)CC1)c1cc(-c2ccco2)nc2ccccc12 | 5µM* | . | 26% | . | -13% | 94
Cc1ccc(C)c(N2CCN(C(=O)C3CCCN(S(=O)(=O)c4cccc5nsnc45)C3)CC2)c1 (stereo not given) | -3% | -23% | . | ? | ? | -18
Cc1cc(NC(=O)COn2nnc3ccc(S(C)(=O)=O)cc32)ccc1Br | -20% | . | 10µM* | . | -25% | ?
CN(CC(=O)Nc1ccc(F)cc1)C(=O)c1cccc(S(=O)(=O)N2CCN(c3ccccc3)CC2)c1 | 5% | -25% | -42% | -26% | ? | -15
COC/C=C/C1=CC2=CC(=O)C(C)(OC(=O)c3cnc4ccccc4n3)C(=O)C2=CN1CCN1CCOCC1 (stereo not given) | 14µM* | 3% | -1% | -12% | 20% | -17
O=C(CN1CCCCCCC1)Nc1cccc(Cl)c1Cl | 8% | . | -3% | . | -4% | -65*
Cc1ccccc1-c1cncnc1Nc1ccccc1 | . | . | . | . | 8% | .
Cc1nc2ccccc2cc1OCc1ccccc1 | 10% | . | 10µM* | . | -28% | -93*
O=C(CCn1c(=O)c2ccccc2n(Cc2cccc(F)c2)c1=O)NCc1ccc2c(c1)OCO2 | 4% | -6% | . | -4% | 9% | 11
Cc1cccc(C)c1OCC(O)CN (stereo not given) | 0% | -1% | 6% | -12% | -23% | 10
CCOP(=O)(c1ccc(N(C)C)cc1)C(O)c1ccc(C)cc1 (stereo not given) | -3% | -4% | 19% | i | 6% | 24
CCOC(=O)c1cc(NC(=O)CCC(=O)O)ccc1N1CCCCC1 | 6% | -9% | 26% | 0% | 0% | ?
COc1cc(NC(=O)c2nnn(CC(=O)Nc3cc(C)ccc3C)c2N)cc(OC)c1 | -2% | -3% | . | i | 0% | -70*
SMILES | Sm TGR block | VACV Venus inh | HCV inhibitor | VACV mCherry inh | FMDV antiviral | HCMV antiviral
CCC(Cc1ccccc1)NC(=O)Cn1ncc2c3ccccc3n(Cc3ccc(F)cc3)c2c1=O (stereo not given) | -3% | ? | . | ? | -6% | ?
Cc1ccc(C)c(CC(=O)N2CCCC(c3cc(C(=O)Nc4ccc5c(c4)OCO5)no3)C2)c1 (stereo not given) | . | -12% | . | i | ? | 24
COc1ccc(-c2nc3cnc(N4CCN(C)CC4)nc3n(CCc3ccccc3)c2=O)cc1 | . | . | . | . | -12% | .
COc1ccc(NC(=O)CSC2=Nc3ccccc3N=C(c3ccc(F)cc3)C2)cc1OC | -2% | -9% | . | -15% | ? | -102*
COc1cccc(CN(C)C(=O)c2cccc(S(=O)(=O)N3CCN(Cc4ccccc4)CC3)c2)c1OC | 4% | -22% | 7.9µM* | -8% | ? | -74*
COc1cc(OC)c(NC(=O)C(CC(C)C)N2Cc3ccccc3C2=O)cc1Cl (stereo not given) | -1% | -8% | . | i | 8% | -65*
O=C(Cc1ccc([N+](=O)[O-])cc1)N/N=C/c1ccc([N+](=O)[O-])o1 | ? | 11µM* | 14µM* | 10µM* | -13% | -18
COc1ccc2[nH]c3c(c2c1)CCN1C(=O)C(CC(=O)NC/C=C(\C)CCC=C(C)C)C[C@H](C(=O)N(C(C)C)C(C)C)[C@@]31C (stereo not given in full) | . | ? | 6.3µM* | -20% | -9% | -103*
Cc1ccc(S(=O)(=O)N(C)c2ccccc2)cc1 | 3% | -6% | 10% | -24% | -9% | -24
COc1cccc2cc(C(=O)C3=C(O)C(=O)N(c4cc(C)on4)C3c3cccs3)oc12 (stereo not given) | 28µM* | . | -5% | . | -18% | -70*
CC(C)NC(=O)CSc1nncn1-c1ccccc1 | 1% | -6% | 17% | -6% | -8% | -3
CC12CCC(=O)N1C(C(=O)NNC(=O)c1ccccc1Cl)CS2 (stereo not given) | -10% | . | 3% | . | -10% | -90*
Cc1cc(-c2ccc(C)c(S(=O)(=O)NCCc3ccc(S(N)(=O)=O)cc3)c2)on1 | 5% | -17% | -7% | i | 34% | -64*!
COc1ccccc1/C=C/C(C)=O | -8% | -6% | -11% | -7% | ? | ?
CCCOc1ccc(N2C(=O)CC(N3CCC(C(=O)OCC)CC3)C2=O)cc1 (stereo not given) | 0% | -3% | 7% | -7% | 0% | 14
O=C(COc1ccccc1)Nc1cccc(-c2nc3cc4ccccc4cc3[nH]2)c1 | 11% | . | 7.1µM* | . | 12% | -12
Cc1ccc(Cl)cc1NC(=O)C(NS(=O)(=O)c1cccs1)c1ccccc1 (stereo not given) | -1% | -8% | -12% | -14% | ? | -70*
O=c1[nH]cnc2nc[nH]c12 | . | 10% | . | -8% | 18% | .
CC(C)(C)C(=O)Nc1nnc(CCc2ccccc2)s1 | -6% | -13% | 27% | -27% | 53% | 119
COc1ccc2nc(NC(=O)c3cccc(-c4cc5ccccc5oc4=O)c3)sc2c1 | -6% | 13µM* | 11µM* | ? | -17% | 1

Assay outcomes: PubChem, National Center for Advancing Translational Sciences (NCATS)
